Each structure is given as a SMILES string. Inconclusive results are not listed. Values without a mark were called inactive. Activity calls are given as the source filed them. Calls follow the shape of the dose curve; as a rule, active = well fitted inhibition curve with a large enough effect; inconclusive = small, poorly fitted or top-dose-only effect; inactive = no such curve, though single readings can be large or run the other way.
% is scaled to controls: 0 for no effect and ±100 for the full control effect; potency is read from the fitted curve at half-maximal effect.

The assay can be described thus: qHTS for Inhibitors of the Aldehyde Dehydrogenase Family (ALDH1A2, ALDH1A3, ALDH2, ALDH3A1) (AID 2061307). Also: nearly all actives have a fitted effect of over 50% in size. As to Potency: test system not described further here. The conditions noted are these: ALDH inhibition qHTS; series mostly up to 50.3 µM; activity change, negative = inhibition: at the top concentration. Background: In qHTS, concentration-response curves come from the screen itself.
With `Cc1c(Cl)cccc1-n1c(CCC(=O)O)ccc1-c1cccs1`, the Potency is 6.34 µM (active).
For the molecule `CC(=O)Nc1cccc(C(=O)Nc2nc(-c3ccc4c(c3)CCC(=O)N4)cs2)c1`, the “activity change, negative = inhibition” value is -51.7% [at 34.4 µM].
Take `O=C(c1cnc(N2CCCCC2)c2ccccc12)N1CCN(c2ccc(Cl)cc2)CC1`: the “activity change, negative = inhibition” value was -3.27%.
Regarding `C[S+](=O)([O-])c1ccc(-c2nnc3ccc(C(=O)NCCc4ccccc4F)cn23)cc1`, the “activity change, negative = inhibition” value is -21.9% [at 34.4 µM].
On to `Fc1ccc(Cn2cnc3ccccc32)cc1Cl`, for which the Potency is 8.96 µM (active).
On to `COc1ccc(-c2ccncc2)cc1OC`, for which the “activity change, negative = inhibition” value was -17.3%.
Regarding `Ic1ccc(CN2CCC(N(CCc3ccccc3)Cc3ccccc3)CC2)cc1`, the “activity change, negative = inhibition” value was -21.7%.
Take `COc1ccccc1C(=O)Nc1nc2nc(C)cc(=O)n2[nH]1`: the “activity change, negative = inhibition” value is -10.3%.
With `O=C(N/N=C/c1ccc(Br)o1)c1cccc(F)c1`, the Potency was 6.31 µM (active).
On to `CC(C)CCn1c(O)c(N=NC(=O)c2cccnc2)c2ccccc21`, for which the “activity change, negative = inhibition” value is 3.64%.
Turning to `O=C(CSc1nc2ncccc2c(=O)n1-c1ccccc1)Nc1ccccc1`, the “activity change, negative = inhibition” value is 3.76%.
Regarding `Cc1oc(-c2ccc(C(F)(F)F)cc2)nc1COc1cccc2cc(NS(=O)(=O)C(F)(F)F)ccc12`, the Potency is 12.7 µM (active).
`Cc1ccc(NC(=O)c2cnc3cc(C)ccn3c2=O)c(C)c1`: the “activity change, negative = inhibition” value is -50.3% [at 34.4 µM].
As to `O=C(CNc1cccc(S(=O)(=O)N2CCOCC2)c1)Nc1ccc(OC(F)(F)F)cc1`, the Potency is 1.27 µM (active).
As to `COCCCn1c(SCC(=O)Nc2ccc(C(N)=O)cc2)nnc1-c1ccc(Cl)cc1`, the Potency was 2.24 µM (active).
Consider `CNc1nc2c(s1)C(c1ccccc1Br)CC(=O)N2` (stereo not given), for which the Potency is 10.1 µM (active).
Turning to `O=C1c2ccccc2-c2nnc(-c3ccccc3Cl)cc21`, the “activity change, negative = inhibition” value was -13.3%.
On the same count and under the same terms, with `Oc1[nH]c2ccccc2c1N=NC(=S)Nc1ccc2c(c1)CCC2` the figure was -18.5%.
Consider `Cc1cc(Br)c2c(c1)/C(=C\C(=O)c1cccs1)C(=O)N2`, for which the Potency was 2.52 µM (active).
For `Cn1nnnc1Sc1ncnc2n[nH]c(-c3ccccc3)c12`, the “activity change, negative = inhibition” value is -26.4%.
As for `CNC(=O)c1cc(-c2ccc(N3CCOCC3)cc2)cc2c1OCCN2Cc1cccnc1`, the “activity change, negative = inhibition” value was 0% [at 34.4 µM].
For the molecule `O=C(Nc1nc(-c2ccccn2)cs1)C1CCCCC1`, the Potency is 3.98 µM (active).
Regarding `O=C(Nc1ccccc1F)c1nc(S(=O)(=O)Cc2ccccc2F)ncc1Cl`, the Potency is 3.16 µM (active).
In the case of `NCC(=O)Nc1cc(O)cc(-c2nn3c(=O)cc(N4CCNCC4)nc3s2)c1`, the “activity change, negative = inhibition” value is 0%.
With `CCOc1ccc(CNC(=O)c2cnc3c(C)cccn3c2=O)cc1`, the “activity change, negative = inhibition” value was 0.456% [at 34.4 µM].
Regarding `Cc1c2c(=O)n(-c3ccccc3)[nH]c2cc(=O)n1Cc1ccco1`, the Potency was 22.5 µM (active).
For `O=C(CN1CCC(CCc2ccccc2)CC1)Nc1ccccc1`, the Potency is 15.8 µM (active).
As to `CCN(CC)S(=O)(=O)c1cccc(NC(=O)CNc2cccc(S(=O)(=O)N3CCOCC3)c2)c1`, the Potency was 10 µM (active).
As for `COc1ccc(-n2c(C)c(C(C)=O)c3cc(OC(=O)c4ccccc4OC(C)=O)ccc32)cc1`, the “activity change, negative = inhibition” value was 0% [at 34.4 µM].
Take `Nc1c(Cc2ccc(S(N)(=O)=O)cc2)c(-c2ccccc2)nn1-c1nc(C(=O)O)co1`: the “activity change, negative = inhibition” value is -2.94%.
Consider `O=C(N/N=C/c1ccc(Sc2ccccn2)s1)c1cccc(F)c1`, for which the Potency is 15.9 µM (active).
On to `CC(C)c1ccc(-c2cc(-c3nn(-c4nc(C(=O)O)cs4)c(CC4CC4)c3Cc3ccc(S(N)(=O)=O)cc3)ccc2F)cc1`, for which the Potency is 1.12 µM (active).
Regarding `O=C(c1ccco1)N1CCN(Cc2nc3ccccc3c(=O)n2-c2ccccc2Oc2ccccc2)CC1`, the “activity change, negative = inhibition” value is -23.3%.
For `Cc1c2c(=O)n(-c3ccccc3)[nH]c2cc(=O)n1Cc1ccccn1`, the “activity change, negative = inhibition” value is -29%.
With `CCOC(=O)c1c(C)n(-c2ccc(OC)cc2)c2ccc(O)cc12`, the “activity change, negative = inhibition” value is 15.1% [at 34.4 µM].
Regarding `COc1cc(O)c(C(CC(=O)N2CC(C)CC(C)C2)c2cccc(NS(C)(=O)=O)c2)c(OC)c1` (stereo not given), the Potency was 3.66 µM (active).
As for `COc1ccc(C(=O)N=Nc2c(O)n(Cc3c(Cl)cccc3Cl)c3ccccc23)cc1`, the “activity change, negative = inhibition” value is 53.1%.
In the case of `COc1cc(O)c(C(CC(=O)N2CC(C)CC(C)C2)c2cccc(OC(C)C)c2)c(OC)c1` (stereo not given), the Potency is 12.7 µM (active).
As for `CS(=O)Cc1cccc(C(=O)Nc2cccc3cccnc23)c1` (stereo not given), the “activity change, negative = inhibition” value is -12% [at 34.4 µM].
On to `O=C(Nc1ccnc(Cc2ccccc2)c1)c1ccc(-c2cccc([N+](=O)[O-])c2)o1`, for which the Potency was 2.01 µM (active).

Source of the values: PubChem BioAssay (NCATS).
